Data published in article PMC5540273 (PLoS ONE, 2017).

How the values were obtained:
Details in all cases: concentration: 1 μM, replicates: in singlicate; n = 1
TLK2 = tested on: TLK2
TNIK = tested on: TNIK
TNK1 = tested on: TNK1
TNK2 = tested on: TNK2
TNNI3K = tested on: TNNI3K
TRKA = tested on: T1, TRKA
T1 construct: gene NTRK1

TRKB = tested on: TRKB
TRKC = tested on: T2, TRKC
T2 construct: gene NTRK3

TRPM6 = tested on: TRPM6
TSSK1B = tested on: TSSK1B
TSSK3 = tested on: TSSK3
TTK = tested on: TTK
TXK = tested on: TXK
[1] = tested on: TYK2(JH1domain-catalytic)
[2] = tested on: TYK2(JH2domain-pseudokinase)
TYRO3 = tested on: TYRO3
ULK1 = tested on: ULK1
ULK2 = tested on: ULK2
ULK3 = tested on: ULK3
VEGFR2 = tested on: T3, VEGFR2
T3 construct: gene KDR
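Also: KINOMEscan kinase panel screen.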

| Structure (SMILES) | %Inh (TLK2) | %Inh (TNIK) | %Inh (TNK1) | %Inh (TNK2) | %Inh (TNNI3K) | %Inh (TRKA) | %Inh (TRKB) | %Inh (TRKC) | %Inh (TRPM6) | %Inh (TSSK1B) | %Inh (TSSK3) | %Inh (TTK) | %Inh (TXK) | %Inh [1] | %Inh [2] | %Inh (TYRO3) | %Inh (ULK1) | %Inh (ULK2) | %Inh (ULK3) | %Inh (VEGFR2) |
| --- | --- | --- | --- | --- | --- | --- | --- | --- | --- | --- | --- | --- | --- | --- | --- | --- | --- | --- | --- | --- |
| O=C(NOCC1CC1)c1ccc(F)c(F)c1Nc1ccc(I)cc1Cl | 0% | 2% | 26% | 0% | 0% | 0% | 0% | 0% | 0% | 0% | 0% | 0% | 0% | 0% | 0% | 0% | 0% | 0% | 0% | 0% |
| Cc1ccc(NC(=O)c2ccnc(N3CCN(C)CC3)c2)cc1-c1ccc(C(=O)NCC2CC2)cc1 [GW775604] | 0% | 0% | 34% | 0% | 0% | 0% | 0% | 0% | 0% | 0% | 0% | 0% | 0% | 100% | 0% | 0% | 0% | 100% | 0% | 0% |
| CN(C1=C(c2ccccc2)C(=O)NC1=O)c1ccccc1 [SB-334860] | 6% | 4% | 7% | 18% | 20% | 18% | 0% | 0% | 31% | 11% | 15% | 0% | 83% | 0% | 0% | 0% | 5% | 8% | 6% | 12% |
| Cl.Oc1cccc(Nc2ccnc3cc(-c4ccncc4)ccc23)c1 [GW494601] | 9% | 86% | 72% | 16% | 33% | 68% | 11% | 25% | 0% | 0% | 6% | 39% | 97.6% | 93.1% | 49% | 82% | 0% | 0% | 31% | 95.4% |
| Cc1nnc(-c2ccc3ncc(-c4ccc(S(C)=O)cc4)n3c2)o1 (centres unmarked) | 0% | 0% | 0% | 0% | 1% | 0% | 0% | 36% | 6% | 0% | 0% | 0% | 0% | 5% | 2% | 9% | 2% | 18% | 5% | 0% |
| CCCCCc1nc2c(N)ncnc2n1CCCCC [SKF-97255] | 20% | 0% | 19% | 0% | 0% | 0% | 0% | 0% | 13% | 0% | 0% | 0% | 12% | 7% | 9% | 0% | 12% | 12% | 11% | 0% |
| COc1cc2c(cc1OCCN1CCN(C)CC1)ncc1c3ccc(C#N)cc3[nH]c21 | 0% | 91% | 8% | 0% | 2% | 99.8% | 97.2% | 83% | 0% | 34% | 9% | 7% | 0% | 0% | 35% | 0% | 92.4% | 99.9% | 66% | 23% |
| COc1cc2ncn(-c3cc(OCc4sccc4Cl)c(C(N)=O)s3)c2cc1OC [GSK448459] | 0% | 74% | 0% | 24% | 0% | 47% | 25% | 14% | 0% | 1% | 10% | 5% | 0% | 22% | 19% | 0% | 17% | 0% | 19% | 0% |
| O=C1Cc2cc(Nc3nc(NCc4cccc(S(=O)(=O)C(F)(F)F)c4)ncc3C(F)(F)F)ccc2N1 | 3% | 0% | 0% | 10% | 0% | 17% | 0% | 10% | 0% | 19% | 9% | 0% | 4% | 25% | 0% | 3% | 3% | 26% | 12% | 0% |
| Cc1cccc(-c2nc(Nc3ccc4ncsc4c3)c3ccccc3n2)n1 [GW867588] | 0% | 15% | 39% | 0% | 1% | 14% | 0% | 0% | 0% | 0% | 0% | 55% | 0% | 0% | 55% | 0% | 4% | 0% | 2% | 6% |
